The campaign covered roughly 53,000 sequences. About 3,700 (7%) were called active.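 Rule for the calls: active = gene knockdowns whose robust z-score for IL-1 alpha signal is at least 2 or at most -2, so actives lie on both sides; inactive = the rest.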 Only a selection was taken, and actives are over-represented in it overall.

This experiment is described as follows: Components of the Cytosolic LPS Sensing Pathway: Gene Identification via Genome-wide siRNA Screen.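 Note: robust z of the log signal after scaling to non-targeting control siRNA wells of the plate.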 The settings on record: RAW264.7 macrophages, IL-1a HTRF, actives lie on both sides, screened at 100 nM (by protocol), cells primed 5 h with Pam3CSK4 first. The essentials:
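Cells (RAW264.7, 1×10^4 per well) were transfected with siRNA at 100 nM and cultured 48h at 37 degrees C. Pam3CSK4 was added for 5 hours; LipidA transfection followed for 24 hour. IL-1a was then measured by HTRF.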
For the sequence GGCUCAAAGUUUUCAGAGATT against Kctd14, the z-score was -0.0155 (inactive).
Next, GCAGAAUAGCUGAUGACAGTT against Galnt15: -0.155 (inactive); CCAAGGUAUGAAGAUAUUUTT against Rfpl4: 0.575 (inactive); GGAGCUCCUGAACAGGAUCTT against Gpr26: 2.13 (active).
Take CCCUAAGAGAGCCUAAAACTT against Serpina3c: the z-score is -1.12 (inactive).
Then GGUGGUCUACUUAGGUUUATT against Sc5d, with 0.63 (inactive); and GGAGACUAUUACCAUACUGTT against P4ha2, with -0.991 (inactive); and GGGAUUAAAAUCCUAUCUUTT against Eva1a, with 0.857 (inactive).
As for GGUGGACAAGGCAAUACAGTT against Mmp20, the z-score was 4.46 (active).
Then CGAGUCAAUCAACUUGUCUTT against Olfr54, with -0.882 (inactive); and GGUGUCUCUGAAUGAUGGCTT against 1810009J06Rik, with 0.499 (inactive).
Next, GGUUUUCCCACAUGUCAGATT against Zmat5: 0.805 (inactive).
Turning to CCUGUUUCAGUCAUUAGUGTT against Slc22a2, the z-score was 2.6 (active).
Then GCGUAGAAGACACUUAUAGTT against Zc3h14, with 1.47 (inactive); and CCAUAAGUUUGAAGAAUCCTT against Glg1, with 1.45 (inactive).
Next, GGAAGACUACAUAAGAGACTT against Cxcl9: 0.103 (inactive); GGAUUCUGGGCUGAAUGGGTT against Pcdh18: -0.491 (inactive).
Next, GGUUCACAGUAACCAUUGGTT against Zc3h18: -2.45 (active).
For the sequence GGAUAAACGGACAGGCCCATT against Socs2, the z-score is 0.282 (inactive).
Next, CCUAUGGCCAUGAUCCUUATT against Olfr575: 1.29 (inactive).
Then GGAGAUUAUCACAACUAUUTT against Sash3, with 0.845 (inactive); and GGGAAGUGACAUAUUCUCGTT against Brf2, with -0.277 (inactive); and GCUGUUUCCCAGAGAAGAATT against Defb2, with -0.814 (inactive).
Then GGAACACAUUGGGUAUGCCTT against Sac3d1, with -0.575 (inactive).
Regarding GGUGGAGAGUGAACAACAATT against Tpr, the z-score was -1.25 (inactive).
Then CCAUAUUGAAACCUCAUUUTT against Fam126a, with -2.33 (active).
Then GGGACUUAGAAACAAUCCATT against Hsd3b4, with 1.77 (inactive); and CCUAGAGAGACAUAUUGUUTT against Vstm4, with -0.206 (inactive); and GGUCAACUAGCAGAAACCATT against Adgrv1, with -1.84 (inactive).
With GGGUUUUAUGACCUUCAAGTT against Zkscan14, the z-score is 0.655 (inactive).

The record behind these values is PubChem BioAssay AID1508600 (Functional Genomics Laboratory (NCATS/FGL), 2020).
